PME-1 primary: PME-1 inhibitors via competitive probe labeling, primary screen, biochemical, fluorescence polarization, FP-Rh probe, HTS; Protein phosphatase methylesterase 1 (Homo sapiens), Q9Y570; recombinant PME-1; inhibition, % at 5.9 µM; hit rate 0.53% among 320,000; AID 2130, 2009;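 active means inhibition above the campaign mean of all compounds plus 3 SD, cut at about 26% in these data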;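 further: competitive labeling of PME-1 active site by serine hydrolase directed probe; 0% = PME-1 with DMSO and 100% = wells lacking PME-1 enzyme; inhibitors block probe labeling so polarization falls and inhibition rises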
Target sequence (Q9Y570 whole entry, looked up): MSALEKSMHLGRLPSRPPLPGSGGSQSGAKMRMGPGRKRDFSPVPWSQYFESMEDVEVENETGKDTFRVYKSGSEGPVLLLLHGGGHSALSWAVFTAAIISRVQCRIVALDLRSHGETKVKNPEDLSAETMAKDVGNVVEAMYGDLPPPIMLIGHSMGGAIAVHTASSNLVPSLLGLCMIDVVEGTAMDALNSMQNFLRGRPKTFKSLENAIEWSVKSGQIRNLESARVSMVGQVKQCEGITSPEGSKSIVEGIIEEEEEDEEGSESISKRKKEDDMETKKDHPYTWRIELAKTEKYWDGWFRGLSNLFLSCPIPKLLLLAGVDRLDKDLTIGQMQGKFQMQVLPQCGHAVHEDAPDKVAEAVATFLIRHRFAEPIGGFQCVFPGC
LYPLA1 counter: LYPLA1 inhibitors, primary screen, counter-screen for PME1 inhibitor project, biochemical, fluorescence polarization, FP-Rh probe ABPP | inhibition, % at 5.9 µM | AID 2174, 2009 | recombinant LYPLA1 | hit rate 0.16% among 320,000 | Acyl-protein thioesterase 1 (Homo sapiens), O75608;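 active means inhibition above the mean of all tested compounds plus 3 SD, set per campaign, cut at about 14% in these data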;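 further: inhibitors block serine hydrolase probe labeling of LYPLA1 so polarization falls; 0% = enzyme with DMSO and 100% = wells lacking LYPLA1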
Target sequence (O75608 whole entry, looked up): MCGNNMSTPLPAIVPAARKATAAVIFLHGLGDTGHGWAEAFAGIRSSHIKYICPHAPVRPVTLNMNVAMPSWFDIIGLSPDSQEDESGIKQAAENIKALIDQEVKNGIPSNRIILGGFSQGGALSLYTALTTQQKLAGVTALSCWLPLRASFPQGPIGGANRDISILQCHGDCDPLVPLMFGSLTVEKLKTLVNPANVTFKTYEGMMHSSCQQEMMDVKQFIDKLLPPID
Fam108B counter: mouse Fam108B serine hydrolase inhibitors, primary screen, counter-screen for RBBP9 inhibitor project, biochemical, fluorescence polarization. recombinant Fam108B, FP-Rh probe fluorescence polarization. inhibition, % at 9.51 µM. hit rate 0.33% among 300,000;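 active means inhibition above the screen mean inhibition plus 3 SD, computed separately per campaign, cut at about 18% in these data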;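 further: inhibitors lower polarization as less probe binds the enzyme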
LYPLA2 counter: LYPLA2 inhibitors, primary screen, counter-screen for PME1 inhibitor project, biochemical, fluorescence polarization, FP-Rh probe ABPP; Acyl-protein thioesterase 2 (Homo sapiens), O95372; recombinant LYPLA2; hit rate 0.38% among 320,000; inhibition, % at 5.9 µM;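 active means inhibition above the screen-wide mean plus 3 SD, limit set per campaign, cut at about 26% in these data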;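 further: 0% = LYPLA2 with DMSO and 100% = wells lacking LYPLA2 enzyme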
PREPL inhibitor: PREPL enzyme inhibitors, primary screen, biochemical, fluorescence polarization | inhibition, % at 5.96 µM | recombinant PREPL, fluorescence polarization activity-based probe | AID 2751, 2010 | hit rate 0.68% among 320,000 | Prolyl endopeptidase-like (Homo sapiens), Q4J6C6; in the data active means inhibition above about 43%;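 further: 0% = enzyme with DMSO and 100% = wells lacking enzyme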
GSTO1 inh: inhibitors of recombinant GSTO1, primary screen, counter-screen for RBBP9 inhibitor project, biochemical, fluorescence polarization; hit rate 1.1% among 300,000; activity-based probe fluorescence polarization; inhibition, % at 5.96 µM;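 active means inhibition above the campaign mean inhibition plus 3 SD, cut at about 35% in these data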;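 further: 0% = GSTO1-1 with DMSO and 100% = wells lacking GSTO1-1 enzyme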
LYPLA2 confirm: LYPLA2 inhibitors, retest, confirmation, counter-screen for PME1 inhibitor project, biochemical, fluorescence polarization, FP-Rh probe ABPP | shares compounds with LYPLA2 counter | hit rate 72% among 1,100 | inhibition, % at 5.9 µM | recombinant LYPLA2;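 active means mean inhibition across replicates above the hit cutoff set in the primary screen, cut at about 26% in these data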;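 further: blocked labeling of the enzyme by serine hydrolase FP-Rh probe lowers polarization; 0% = enzyme with DMSO and 100% = wells lacking LYPLA2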
LYPLA2 gel ABPP: LYPLA2 inhibitors in proteome, late-stage follow-up, gel-based competitive ABPP, fluorescence, assay provider; shares compounds with LYPLA2 counter; rhLYPLA2 in mouse brain proteome, gel ABPP FP-Rh; inhibition, % at 20 µM; hit rate 30% among 150;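 active means inhibition of LYPLA2 enzyme probe labeling above about 50%, limit read from the data; inactive means inhibition below that limit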;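 further: loss of FP-Rh probe labeling of the LYPLA2 gel band measured as band density; 0% = DMSO only control band and 100% = blank gel background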
An asterisk follows results filed as active; . = no result shown. Sampled rows, rich in hits. Any-hit rate of the full collection: about 1.9%.

SMILES	PME-1 primary	LYPLA1 counter	Fam108B counter	LYPLA2 counter	PREPL inhibitor	GSTO1 inh	LYPLA2 confirm	others
O=C(Nc1ccc(OC(F)F)cc1)c1cc[n+]([O-])cc1	9	-2	1	-2	8	3	.
CCC(OCC(O)CN1CCN(CCN2C(=O)c3cccc4cccc(c34)C2=O)CC1)c1ccccc1 (stereo not given)	-9	3	2	45*	-11	-1	46*
COc1ccc(-c2nn3c(-c4ccccc4)nnc3s2)cc1	-8	-1	-4	2	-1	-6	.
CC(=O)c1ccc(N2CCN(c3ccc(C(F)(F)F)cn3)CC2)cc1	7	1	0	46*	19	4	42*
COc1ccc(N2CCN(C(=O)C3CCN(S(=O)(=O)c4ccc(F)cc4)CC3)CC2)cc1	42*	1	-5	42*	3	0	45*
COC(=O)N/N=C/c1ccc(-c2ccc(Cl)cc2Cl)o1	-5	1	-4	-4	11	-9	.
O=C(C[n+]1cccc(NC(=O)c2ccccc2)c1)c1ccc(NC(=O)c2ccccc2)cc1	3	0	-6	27*	11	3	19
COc1ccccc1C(=O)C1CCCN(C(=O)c2ccc3c(c2)OCCO3)C1 (stereo not given)	8	6	-5	43*	-3	7	5
O=C(c1cc(-c2cccs2)on1)N1CCN(c2ccc(F)cc2)CC1	-1	6	1	28*	-4	-1	27*
O=C(Nc1cccc2cccnc12)c1ccc(Br)cc1Br	-4	-8	0	-9	-2	-6	.
Cc1ccc(CS(=O)(=O)c2ncn[nH]2)cc1	3	5	1	5	2	9	.
COC(=O)/C(=C/Nc1ccccc1)[N+](=O)[O-]	-8	2	-2	2	9	-4	.
CN1CCN(CCCNC(=O)c2ccc3c(=O)n(CCc4ccccc4)c(=O)[nH]c3c2)CC1	0	-4	0	29*	12	1	1
COc1cccc(S(=O)(=O)NCc2ccc(C(=O)N3CCN(c4ccccc4OC)CC3)cc2)c1	-4	0	-2	58*	1	1	70*	LYPLA2 gel ABPP=34
CCC1(C)Cc2c(sc3nnn(CC(=O)Nc4ccccc4)c(=O)c23)CO1 (stereo not given)	-3	-3	-7	39*	-1	9	38*
Cc1ccccc1C(=O)N(Cc1nc2ccccc2c(=O)[nH]1)C1CCCC1	-6	3	-2	-2	-47	8	.
CN(Cc1cccc(Cl)c1)C(=O)C1CSC2(C)CCC(=O)N12 (stereo not given)	-2	1	-4	1	-6	6	.
CCOC(=O)[C@H]1[C@H]2COc3ccc(OC)cc3[C@@H]2N2C(=O)[C@H](C)NC(=O)[C@@]12C	0	-1	.	-2	12	.	.
Cc1ccc(NC(=O)CN2C(=O)S/C(=C/c3ccncc3)C2=O)cc1	1	2	4	8	-2	-17	.
O=C(c1ccc(CNS(=O)(=O)c2ccccc2)cc1)N1CCN(Cc2ccccc2)CC1	2	0	2	33*	16	3	32*
O=C(O)c1cccc(N2C(=O)c3ccc(C(=O)c4cccc([N+](=O)[O-])c4)cc3C2=O)c1	-1	4	-3	45*	-11	6	58*	LYPLA2 gel ABPP=45
COc1ccc(/C=N/Nc2nc3ccccc3[nH]2)c(OC)c1OC	2	0	4	9	5	-4	.
CC1CCCN(C(=O)c2ccc(OC3CCN(CCc4ccccc4)CC3)cc2)C1 (stereo not given)	2	1	3	41*	18	5	33*
NC1=NC[C@@H](Cc2ccc(O)cc2)N1CCCCC1CCCCC1	3	-2	1	3	4	-1	.
O=C(c1ccc(N2CCN(C(=O)c3ccccc3)CC2)cc1)c1cccc(F)c1	-1	-3	0	27*	12	-4	30*
SMILES	PME-1 primary	LYPLA1 counter	Fam108B counter	LYPLA2 counter	PREPL inhibitor	GSTO1 inh	LYPLA2 confirm	others
COCCn1c(=NC(=O)c2ccc(S(=O)(=O)N3CCc4ccccc4C3)cc2)sc2cc(S(N)(=O)=O)ccc21	-50	-34	-41	-70	-61	-19	.
CCn1c(=O)cc(OCC(=O)N2CCN(c3cccc(C(F)(F)F)c3)CC2)c2ccccc21	3	7	0	51*	0	3	47*
C=CCc1ccccc1OCC(O)CN1CCN(CCN2C(=O)c3cccc4cccc(c34)C2=O)CC1 (stereo not given)	-5	5	-8	27*	10	-3	37*
O=C(CN1C(=O)S/C(=C\c2ccc(C(=O)O)cc2)C1=O)Nc1ccccc1	1	2	-8	58*	3	-18	67*	LYPLA2 gel ABPP=63*
CN(Cc1nc(-c2cccnc2)no1)S(=O)(=O)c1ccc2ccccc2c1	6	1	-3	24	4	4	.
CCOC(=O)C1=C(C)NC2=C(C(=O)c3ccccc32)C1c1ccc([N+](=O)[O-])o1 (stereo not given)	6	-6	12	2	26	19	.
CC(C)CC[n+]1ccn(-c2nc3ccccc3nc2[N-]S(=O)(=O)c2ccc(Cl)cc2)c1	3	-2	-6	-7	-1	11	.
COc1ccc(C(C(=O)NC(C)C)N(C(=O)CCC(=O)Nc2nccs2)c2ccccc2F)cc1 (stereo not given)	4	1	-4	1	-1	-2	.
O=C(c1ccc(N2CCOCC2)c([N+](=O)[O-])c1)N1CCCC(C(F)(F)F)C1 (stereo not given)	-3	-2	-1	-9	1	-4	.
CN(C)S(=O)(=O)c1ccc(C(=O)NC(=O)CSc2nncs2)cc1	.	.	.	.	0	.	.
CN(Cc1nc(-c2ccccn2)no1)S(=O)(=O)c1ccc(Br)cc1	-2	1	-2	37*	-8	-9	35*
CC1CCN(CCCNC(=O)c2ccc3c(=O)n(CCc4ccccc4)c(=O)[nH]c3c2)CC1	1	-5	-3	-5	14	-7	.
